Rows were chosen to be rich in hits. Some 4.1% of all compounds tested hit in one or more screens of this group.
Env fusion inh: inhibitors of HIV-1 Env-driven cell-cell fusion, primary screen, HeLa-JRFL effector, CEM21 target cells, luciferase | inhibition, % at 12.3 µM | 360,000 compounds, 1.1% hits | AID 651610, 2012;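 active = mean replicate inhibition score of at least 50 and every replicate individually at or above 50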;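 also: 0% = plate neutral controls and 100% = maraviroc near 300 nM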
ALR H2O2 inh: inhibitors of human ALR sulfhydryl oxidase, primary screen, biochemical, H2O2 detection, HRP-luminol luminescence, single point; purified ALR, DTT oxidation; 290,000 compounds, 3.8% hits; inhibition, % (concentration not given with the values); AID 485317, 2010;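 active = mean replicate inhibition above about 79%, with every replicate also reaching it, limit read from the data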
Casp6 inh: human caspase-6 inhibitors, primary screen, biochemical, VEID-R110 fluorescence, single point, set 2 | AID 686996, 2013 | inhibition, % at 12.5 µM | purified caspase-6, Z-VEID-R110 cleavage fluorescence | 350,000 compounds, 0.53% hits | P55212;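 active = mean inhibition across replicates at least about 35%, with every replicate also reaching that limit, limit read from the data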;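 also: 0% = median of neutral control wells and 100% = no fluorescence left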
Target sequence (P55212 24-179 limits assumed): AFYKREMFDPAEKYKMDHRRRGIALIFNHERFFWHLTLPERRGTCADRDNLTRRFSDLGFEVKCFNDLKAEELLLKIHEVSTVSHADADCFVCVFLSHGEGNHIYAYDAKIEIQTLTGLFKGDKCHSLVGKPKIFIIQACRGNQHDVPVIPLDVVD
Target sequence (P55212 194-293 limits assumed): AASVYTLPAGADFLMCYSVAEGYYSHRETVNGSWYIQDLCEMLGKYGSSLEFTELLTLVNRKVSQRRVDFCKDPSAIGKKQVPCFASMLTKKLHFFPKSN
PglD inh: C. jejuni PglD acetyltransferase inhibitors, primary screen, biochemical, DTNB colorimetric, single point; UDP-N-acetylbacillosamine N-acetyltransferase PglD (Campylobacter jejuni); purified PglD enzyme, DTNB colorimetric CoA detection; inhibition, % at 12.5 µM; 360,000 compounds, 0.098% hits; AID 602405, 2012; in the data active = inhibition above about 16%, passing the limit was not always enough
CFTR F508del cor: F508del CFTR correction, initial screen, CFBE line, single point | CFBE cells, YFP halide quenching; stimulated with forskolin plus potentiator P3; % fluorescence drop versus neutral controls | activity (quench increase), % at 7.58 µM | 350,000 compounds, 0.36% hits | AID 720511, 2013;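 active = mean added fluorescence quench of at least 8% versus neutral control, with both replicates also reaching 8%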;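 also: cells transiently co-express mutant CFTR-F508del with the halide-sensitive YFP; corrector assay measuring rescue of mutant channel to the surface after 24 h compound exposure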
NSD2 inh: NSD2 histone methyltransferase inhibitors, primary screen, biochemical, AlphaScreen, single concentration, set 2; NSD2 peptide methylation, 120 min; 310,000 compounds, 0.54% hits; inhibition, % at 12.5 µM; in the data active = inhibition above about 50%
Active calls of the source: *; nt = no result given; [ ] = dose if it differs, or a comment.

SMILES	Env fusion inh	ALR H2O2 inh	Casp6 inh	PglD inh	CFTR F508del cor	NSD2 inh
CCOC(=O)N1CCN(C(=O)CSCc2ccccc2Cl)CC1	-4	99*	-4	5	nt	-4
O=C(CSc1nccn(-c2cccc(F)c2)c1=O)Nc1ccc(Cl)cc1F	-23	99*	5	1	3	nt
O=C1c2ccc(Br)cc2C(=O)N1c1ccc(Cl)cn1	-5	-10	2	-2	0	4
CCN(CC)c1ccc(NC(=O)CN2C(=O)CC(C)(C)S(=O)(=O)c3ccccc32)c(C)c1	-12	99*	5	4	-3	nt
Cc1nc(N/N=C/c2ccc(O)cc2O)cc(N2CCOCC2)n1	-3	95*	-2	1	-2	10
CC1(C)Nc2ccc(O)cc2-c2c1ssc2=S	nt	99*	nt	nt	nt	26
CC(C)NC(=O)COc1nncc2ccccc12	2	100*	-1	-10	-2	-5
c1ccc(Nc2nc(-c3ccccc3)nc3ccccc23)cc1	2	27	2	-9	1	-16
Cc1noc(C)c1NC(=O)N(C)C[C@H]1OCCCC[C@H](C)Oc2ccc(NC(=O)c3ccccc3)cc2C(=O)N([C@@H](C)CO)C[C@@H]1C	26[16.7 µM]	nt	-1	2	-3	nt
N#CCCN(C(=O)COC(=O)c1cc(=O)c2ccccc2o1)c1ccccc1	-1	-10	1	3	13*	-1
O=C(CSc1nc2sc3c(c2c(=O)n1-c1ccccc1)CCCC3)N/N=C/c1ccc(C(=O)O)cc1	nt	34	nt	14	nt	nt
Cc1ccc(N2C(=O)c3ccc(C(=O)N4CCN(c5ccc(C)c(C)c5)CC4)cc3C2=O)cc1	11	-2	3	3	-1	0
Cc1cc(C(=O)CN2C(=O)C(=O)N(Cc3ccccc3)C2=O)c(C)n1Cc1ccccc1	nt	-1	2	-4	9.4*	-2
CCC(=O)N[C@H]1CC[C@H](CC(=O)NCC2CC2)O[C@H]1CO	nt	nt	4	nt	0	nt
C/C(=N\Nc1ccc([N+](=O)[O-])cc1)c1ccc(N)cc1	nt	98*	0	0	-4	4
C[C@H](CO)N1C[C@H](C)[C@H](CN(C)C(=O)C2CC2)Oc2cc(-c3ccccc3F)ccc2S1(=O)=O	21[16.7 µM]	nt	-2	-1	-8	nt
CCCCN(CC)c1nc(-c2ccncc2)nc2ccccc12	64*	nt	nt	-7	nt	2
c1cn2c(NC3CCCCC3)c(-c3ccc(SC4CCCCC4)cc3)nc2cn1	-8	nt	1	4	0	nt
CC1CCN(S(=O)(=O)c2ccc([N+](=O)[O-])cc2)CC1	14	-23	2	-2	1	2
CCc1ccc(C(C(=O)NC2CCCC2)N(C(=O)/C=C/C(=O)Nc2cc(C)on2)c2ccccc2C)cc1 (stereo unspecified)	77*	-5	nt	nt	nt	-1
COc1ccc(NC(=O)c2cc3c(s2)CCC3)cc1S(=O)(=O)N1CCOCC1	46	99*	nt	-2	nt	1
CCC(=O)N1CC2(C1)[C@@H](c1ccccc1)[C@@H](CO)N2Cc1cc(F)ccc1F	nt	nt	4	nt	1	nt
CCNC(=O)Nc1ccc2c(c1)C(=O)N(C)[C@@H]1CC[C@@H](CC(=O)NCC3CCCCC3)O[C@@H]1CO2	57*[16.7 µM]	nt	0	-2	-4	nt
COc1cc(/C=N\NC(=O)c2ccc(-c3ccccc3)cc2)cc(OC)c1OC(C)=O	-23	-2	-1	4	-6	0
O=C1CN(c2ccccc2)C(=S)N1C(=O)c1ccccc1	-76	98*	4	3	2	0
CCCCc1ccc(NC(=O)CSc2nc(=O)n(CCN3CCOCC3)c3c2CCC3)cc1	8	99*	-2	nt	2	0
C/C=C/c1ccc2c(c1)O[C@@H](CN(C)Cc1cncnc1)[C@H](C)CN([C@@H](C)CO)S2(=O)=O	20[16.7 µM]	nt	-2	4	-1	nt

Bioassay records: PubChem, Broad Institute
